Screening results deposited in PubChem BioAssay by National Center for Advancing Translational Sciences (NCATS).
mIDH1 inhibitor: qHTS for Inhibitors of mutant isocitrate dehydrogenase 1 (IDH1): qHTS; IDH1-R132H enzyme, NADPH consumption, diaphorase/resazurin fluorescence; Isocitrate dehydrogenase [NADP] cytoplasmic (Homo sapiens), O75874; 390,000 tested, 0.093% active; Potency, µM (doses to about 76.6 µM), inactives show at the top dose activity change, negative = inhibition, hits mostly inhibitors; further: potency means the concentration at half of the fitted maximal effect; on the % scale 0 is the no-effect control and ±100 the full control effect; nearly all actives have a fitted effect of over 65% in size
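IDH1-R132H (0.5 ug/mL dispensed) in pH 7.5 Tris buffer was preincubated 30 min with compound, then given a substrate mix of 0.016 mM NADPH and 2 mM alpha-KG for 80 min at room temperature; remaining NADPH was read by diaphorase/resazurin fluorescence.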
GLP-1R agonist: qHTS of GLP-1 Receptor Agonists. HEK293 GLP-1R CRE-luciferase, luminescence, 4-6 h; cells express a hypersensitive GLP-1R form. 380,000 tested, 0.007% active. Potency, µM (series often up to 45.6 µM), for the others: top-dose activation, usual class: activators; further: potency means the concentration at half of the fitted maximal effect; % of control where 0% means no effect
HEK293 tox: qHTS of GLP-1 Receptor Inverse Agonists: Cytotox Screen; HEK293 cAMP-luciferase reporter cells, luminescence, 24 h; Potency, µM (titrated, usually from 38.3 µM), for the others: top-dose activity change, negative = inhibition, hits mostly inhibitors; 410,000 tested, 0.13% active; AID 624418, 2012;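 further: loss of luciferase light is scored as toxicity; potency means the concentration at half of the fitted maximal effect; on the % scale 0 is the no-effect control and ±100 the full control effect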
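Luminescence readout: signal drop marks cytotoxicity. Plated cells grew 12 h at 37 °C, 5% CO2, received 23 nL compound for 24 h, then got luciferase reagent, read after 12 min at RT.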
GLP1R inv ag: qHTS of GLP-1 Receptor Inverse Agonists (Inhibition Mode). HEK293 GLP-1R CRE-luciferase, luminescence, 24 h; GLP-1R form is constitutively active. 410,000 tested, 1.6% active. Potency, µM (series often up to 38.3 µM), without a hit: at the highest dose activity change, negative = inhibition, hits mostly inhibitors. Glucagon-like peptide 1 receptor (Homo sapiens), P43220; further: potency means the concentration at half of the fitted maximal effect; on the % scale 0 is the no-effect control and ±100 the full control effect; nearly all actives have a fitted effect of over 55% in size
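Stable HEK293 clone (constitutively active GLP-1R + cAMP-response luciferase); 200 cells/uL plated, 12 h pre-culture, compound 24 hr, 37 deg C/5% CO2; detection reagent 12 min RT; luminescence.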
LDHA inh: qHTS assay for inhibitors of human lactate dehydrogenase; purified LDHA, NADH/diaphorase-resazurin fluorescence; stronger effect = lower value; AID 1347041, 2019; activity change, % (values are at about 110 or 230 µM); L-lactate dehydrogenase A chain (Homo sapiens), P00338; 480,000 tested, 0.15% active; in the data active means activity change below about -30%; inconclusive means mostly about -25% to -30%;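 further: plate controls were DMSO wells for no effect and wells without enzyme for full effect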
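Resorufin fluorescence (ex540/em590), read at 0 and 20 min after diaphorase/resazurin addition, reports the NADH left after a 5 min room-temperature reaction of 2 nM human LDH5 with 0.06 mM NADH and 0.2 mM pyruvate.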
PTHR1 agonist: qHTS for PTHR1 Agonists: Primary Screen; Parathyroid hormone/parathyroid hormone-related peptide receptor (Homo sapiens), Q03431; HEK293 GP2 PTHR1 cells, GloSensor cAMP luminescence, 1 h; Potency, µM (series often up to 115 µM), inactives show top-dose activation, hits mostly activators; 410,000 tested, 0.075% active; AID 743266, 2014; further: potency means the concentration at half of the fitted maximal effect; nearly all actives have a fitted effect of over 55% in size
Target sequence (Q03431 whole entry, looked up): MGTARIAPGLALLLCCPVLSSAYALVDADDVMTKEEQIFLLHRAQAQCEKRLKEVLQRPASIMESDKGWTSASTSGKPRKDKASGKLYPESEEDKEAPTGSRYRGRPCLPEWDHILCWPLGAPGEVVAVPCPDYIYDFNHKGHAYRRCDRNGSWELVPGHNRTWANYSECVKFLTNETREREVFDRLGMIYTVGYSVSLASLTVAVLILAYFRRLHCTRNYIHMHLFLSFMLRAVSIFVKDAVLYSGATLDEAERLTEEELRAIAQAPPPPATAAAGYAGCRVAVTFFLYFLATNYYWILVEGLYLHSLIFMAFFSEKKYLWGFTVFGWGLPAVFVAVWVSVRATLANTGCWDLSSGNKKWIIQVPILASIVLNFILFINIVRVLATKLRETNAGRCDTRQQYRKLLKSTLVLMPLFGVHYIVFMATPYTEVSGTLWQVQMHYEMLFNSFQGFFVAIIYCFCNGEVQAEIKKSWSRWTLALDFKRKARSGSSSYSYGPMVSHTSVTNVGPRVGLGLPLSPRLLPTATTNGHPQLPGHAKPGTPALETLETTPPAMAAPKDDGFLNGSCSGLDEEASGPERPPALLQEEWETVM
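HEK-293-derived GP2 cells expressing PTHR1 and a GloSensor cAMP reporter, 3,000/well, plated overnight, given luciferin plus IBMX (each 0.5 mM as added) for 1 h at 37 °C, then compound for 1 h at 37 °C. Luminescence was read after 15 min at room temperature.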
* hit, by the source's call; i = inactive; ? = inconclusive; . = no result given; [ ] = remark or other dose. Compounds with a hit are over-represented: about 1.7% of the library has one in this group of screens. Unless noted, the call rests on the fitted dose curve; in most records, active means well fitted curve in the direction sought with a large enough effect; inconclusive means small, poorly fitted or top-dose-only effect, or another doubt; inactive means no such curve, though single readings can be large; an effect the other way counts as inactive or inconclusive.

SMILES	mIDH1 inhibitor	GLP-1R agonist	HEK293 tox	GLP1R inv ag	LDHA inh	PTHR1 agonist
CCOc1ccccc1NC(=O)CCN(c1ccc(C)cc1)S(=O)(=O)c1ccccc1	5%	5%	12%	11µM*	0	i
Clc1cc(Cl)c(N/N=C/c2cccc(Cl)c2Cl)c(Cl)c1	.	.	.	.	-21	.
COc1ccc(S(=O)(=O)n2nc(-c3ccc(Cl)cc3)cc2N)cc1	4%	4%	-19%	10µM*	-4	-36%
CCNC(=O)c1cccc(NC(=O)c2cc(C3CC3)nc3ccccc23)c1	.	.	.	.	8	.
CCCc1oc(C(=O)O)cc1CN	2%	-1%	3%	8%	-2	18µM*
COc1ccc(Nc2c3c(nc4ccc(NC(=O)/C=C/c5cccc(OC)c5OC)cc24)CCCC3)cc1OC	-14%	.	?	?	-6	i
CC(NC(=O)Nc1cc(Cl)ccc1Cl)c1c(-n2cccc2)sc2c1CCCC2 (stereo unspecified)	-21%	.	-10%	3.5µM*	-14	i
CC(C)=C1C2CCC1C1C(=O)N(NC(=O)COc3ccc(C(C)(C)C)cc3)C(=O)C21 (stereo unspecified)	3%	-5%	5%	7.1µM*	0	-3%[57.5 µM]
Nc1cc(S(=O)(=O)O)cc2cccc(S(=O)(=O)O)c12	.	.	.	.	75	.
Cc1cc(-c2csc(N)n2)c(C)n1-c1c(C)n(C)n(-c2ccccc2)c1=O	.	.	.	.	7	.
Cc1ccc(S(=O)(=O)N2CCOC2C(Cl)(Cl)Cl)cc1 (stereo unspecified)	0%	1%	3%	10µM*	-1	-10%
O=C1c2ccsc2SCCN1Cc1c(Cl)cccc1Cl	12%	-24%	-11%	2.5µM*	-8	i
O=C(Nc1nc(-c2ccccc2)cs1)c1ccc(Cl)c(N2CCCC2=O)c1	.	.	.	.	-6	.
COc1cc(Cl)c(CN2CCCC(CO)(Cc3cccc(Cl)c3)C2)cc1OC (stereo unspecified)	3%	5%	-14%	8.9µM*	2	i
CC(C)CNCc1ccc(C(=O)O)cc1	.	.	.	.	3	.
CCc1ccccc1NC(=O)CSc1nc2n[nH]c(C)c2c(=N)n1-c1cccc(C)c1	-4%	.	0%	42%	-1	i
CC(C)(C)NCC(O)CON=C1c2ccccc2-c2ccccc21 (stereo unspecified)	9%	2%	?	4µM*	-1	i
CCCCCCN(C(=O)CCCN1C(=O)NC(c2ccc(-c3ccccc3)cc2)C(C(=O)OCc2ccccc2)=C1C)C(C)C(=O)NCCCC (stereo unspecified)	-4%	9%	-10%	11µM*	-2	i
COc1ccccc1NC(=O)CCc1ncc(-c2ccc(Cl)cc2)o1	.	.	.	.	2	.
COc1ccc(CNC(=O)CC23CC4CC(CC(C4)C2)C3)cc1	-8%	12%	-18%	?	-4	-16%
CN(c1ccccc1)S(=O)(=O)c1cccc(NC(=O)CSc2ncc(C(F)(F)F)cc2Cl)c1	0%	-4%	10%	10µM*	3	-2%
Cc1ccc(C(=O)Nc2ncc([N+](=O)[O-])s2)cc1	25%	-7%	-24%	1.1µM*	-3	-29%
O=C1CCCN2N=C(SCC(=O)N3N=C(c4ccc(Br)cc4)CC3c3ccc(F)cc3)SC2=N1 (stereo unspecified)	0%	1%	-4%	?	-2	i
Cc1ccc(CNC(=O)c2ccc(-c3nc(CN4CCc5ccccc54)c(C)o3)cc2)cc1	-11%	-7%	-7%	-25%	-11	-25%
COc1ccc(NC(=O)c2cccnc2Nc2ccc(OC)cc2)cc1	4%	9%	-9%	10µM*	-1	-9%[57.5 µM]
SMILES	mIDH1 inhibitor	GLP-1R agonist	HEK293 tox	GLP1R inv ag	LDHA inh	PTHR1 agonist
C=CCc1cc(C=O)cc(OC)c1OCc1ccc(Cl)cc1	14%	2%	-5%	10µM*	5	-24%
COc1ccc(CN2CCN(Cc3c[nH]c4ccccc34)CC2)c(OC)c1	-4%	4%	-7%	?	-33*	i
Cc1sc(NC(=O)c2ccco2)c(CN2CCCCC2)c1C	1%	0%	3%	6.3µM*	1	-1%[57.5 µM]
CC(C)(C)CC(=O)Nc1nnc(C(F)(F)F)s1	17%	-4%	6%	?	-5	-11%[57.5 µM]
CC(=O)CCc1ccc(OCC(=O)Nc2cccc(S(=O)(=O)N(C)c3ccccc3)c2)cc1	7%	3%	8%	11µM*	2	-84%
N#CCC(=O)Nc1ccc(C(=O)OCc2cccc(Cl)c2)cc1	.	.	.	.	-21	.
CCOc1ccc(-c2nc(CSCC(=O)NCC(OCC)OCC)c(C)o2)cc1	.	.	.	.	1	.
O=C(NC1CCCC1)c1cc(Sc2cccc(Cl)c2)nc2ccccc12	.	.	.	.	-18	.
Cc1ccc(NC(=O)CNc2ccc(OC(C)C)cc2)cc1	2%	-7%	23%	21%	10	-12%[57.5 µM]
Cc1c(NC(=O)c2ccccc2)cccc1-c1nc2ccccc2o1	.	.	.	.	-4	.
COc1ccc(OCCNC(=O)c2cccc(Oc3ccc(C(F)(F)F)cc3[N+](=O)[O-])c2)cc1	3%	11%	?	4.5µM*	-4	-36%
Cc1cc(N2CCN(C)CC2)nc2ccc(NC(=O)c3ccc(Br)o3)cc12	2%	8%	?	?	0	-5%[57.5 µM]
CCN1CCN(c2nc3c(c(=O)n(C)c(=O)n3C)n2CC(=O)c2ccccc2)CC1	.	.	.	.	-3	.
O=C(CN(C(=O)c1csnn1)c1cccc(Cl)c1)NC1CCCCC1	1%	6%	0%	6%	-5	-10%
COc1ccccc1-c1sc2cc3c(cc2c1-c1ccc(OCCN2CCCCC2)cc1)OCO3	-1%	10%	?	13µM*	-6	13%
CCCOc1ccc2cc(-c3ccccn3)c(=O)oc2c1	0%	-3%	41%	2.8µM*	3	-22%
S=C1NCCc2ccccc2C1c1ccccc1Cl (stereo unspecified)	5%	-6%	?	?	-1	i
CCCNc1c(NS(=O)(=O)c2ccc(OCC)cc2)c(=O)oc2ccccc12	.	.	.	.	-3	.
Cc1cc(C)cc(OCC(=O)N(Cc2cccs2)c2ccc(Cl)cc2)c1	0%	.	-7%	10µM*	0	i
O=S(=O)(Nc1nc2ccccc2nc1Nc1cccc(S(=O)(=O)N2CCCCC2)c1)c1ccccc1	-3%	-18%	-29%	11µM*	-2	-40%
